Data on 16 molecules can be found in PubChem BioAssay (NCATS).

Inconclusive results are not listed. Calls of active or inactive are those of the source. Unless noted, the call rests on the fitted dose curve; in most records, active means well fitted curve in the direction sought with a large enough effect; inconclusive means small, poorly fitted or top-dose-only effect, or another doubt; inactive means no such curve, though single readings can be large; an effect the other way counts as inactive or inconclusive.

Experiment [1] is described as follows: qHTS profiling for inhibitors of Plasmodium falciparum proliferation (AID 504749). Further: potency means the concentration at half of the fitted maximal effect.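 On activity, negative = inhibition: 0% = DMSO vehicle and full inhibition = artemisinin control.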 On all read-outs here: nearly all actives have a fitted effect of over 60% in size. The note with it: P. falciparum in erythrocytes, SYBR Green DNA, 72 h; for activity, negative = inhibition: at 28.7 µM (top of the series). The procedure, abridged:
(§1)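 Fluorescence of SYBR Green-bound parasite DNA, read at 485/535 nm, served as the growth measure. Infected erythrocytes were cultured with compound 72 h; artemisinin (0.29 uM) and DMSO wells defined the normalization range.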
A general note: Quantitative high-throughput screening tests each substance at several concentrations.

In the next experiment the test system is 3D7. The experiment is described as above. The note with it: P. falciparum in erythrocytes, SYBR Green DNA, 72 h; series mostly up to 28.7 µM. Put shortly:
as §1

The next experiment relates to 7G8. Described as above. The note with it: P. falciparum in erythrocytes, SYBR Green DNA, 72 h; series mostly up to 28.7 µM. Put shortly:
as §1

Experiment [2] is described as follows: Quantitative High-Throughput drug screen in 47 multiple myeloma cell lines against the NCATS MIPE library collection: U266_ATCC cell viability assay (AID 1919864). Further: nearly all actives have a fitted effect of over 35% in size. Further: potency means the concentration at half of the fitted maximal effect. The procedure, abridged: (§2)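 Readout: median RLU from CellTiter-Glo after 5 min at room temperature. Preceding step was 48 h drug treatment of 500 cells/well at 37 °C, 5% CO2, with DMSO-only and media-only control wells.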

Experiment [3] in a line: Quantitative High-Throughput drug screen in 47 multiple myeloma cell lines against the NCATS MIPE library collection: PE2_PLB cell viability assay (AID 1919869). Further: nearly all actives have a fitted effect of over 35% in size. The procedure, abridged:
as §2

Experiment [4] is described as follows: Quantitative High-Throughput drug screen in 47 multiple myeloma cell lines against the NCATS MIPE library collection: OPM2_DSMZ cell viability assay (AID 1919872). Further: nearly all actives have a fitted effect of over 30% in size. The procedure, abridged: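 Luminescent ATP measurement with CellTiter-Glo gives viability, scaled between DMSO-only wells (100%) and media-only wells (0%). Cells, 500 per well, faced library compounds for 48 hours at 37C.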

Experiment [5] can be described thus: Quantitative High-Throughput drug screen in 47 multiple myeloma cell lines against the NCATS MIPE library collection: KMS11_JCRBsus cell viability assay (AID 1919873). Further: nearly all actives have a fitted effect of over 50% in size. Further: potency means the concentration at half of the fitted maximal effect. The procedure, abridged:
as §2

A short description of experiment [6]: Quantitative High-Throughput drug screen in 47 multiple myeloma cell lines against the NCATS MIPE library collection: KMS28BM_JCRB cell viability assay (AID 1919874). Further: nearly all actives have a fitted effect of over 35% in size. Put shortly: as §2
Experiment [7] is described as follows: qHTS for identification of novel therapeutic agents for treatment of microphthalmiaassociated transcription factor (MiT) renal cell carcinoma (RCC) (AID 1963991).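 Further: curves scaled with 100% = DMSO viability and 0% = empty wells.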 The note with it: CellTiter-Glo, 48 h, stronger effect = lower value. Put shortly: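 UOK109/UOK124/UOK145 (TFE3 fusions, three partners); 500 cells/well; MIPE v4.0, 1912 cpds, 11 conc.; 48 h, 37 C; CellTiter-Glo, 15 min RT; lum. Norm.: DMSO 100%, empty 0%.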

Experiment [8] in a line: Quantitative High-Throughput drug screen in 47 multiple myeloma cell lines against the NCATS MIPE library collection: XG6_PLB cell viability assay (AID 1919865). Further: nearly all actives have a fitted effect of over 40% in size. Further: potency means the concentration at half of the fitted maximal effect. Put shortly:
as §2

Experiment [9] in a line: Quantitative High-Throughput drug screen in 47 multiple myeloma cell lines against the NCATS MIPE library collection: XG1_PLB cell viability assay (AID 1919866). Further: nearly all actives have a fitted effect of over 35% in size. Further: potency means the concentration at half of the fitted maximal effect. Put shortly:
as §2

A short description of experiment [10]: Quantitative High-Throughput drug screen in 47 multiple myeloma cell lines against the NCATS MIPE library collection: RPMI8226_ATCC cell viability assay (AID 1919871). Further: nearly all actives have a fitted effect of over 30% in size. Further: potency means the concentration at half of the fitted maximal effect. The procedure, abridged: as §2
Experiment [11] in a line: qHTS drug screen for cell cycle checkpoint inhibitors in PARPi-resistant BRCA-mutant ovarian cancer cell lines. (AID 1963452; calls by dose curve). The note with it: PEO1/OlaR viability, CellTiter-Glo luminescence, 96 h, stronger effect = lower value. The procedure, abridged:
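PEO1, PEO4 and PEO1/OlaR ovarian cancer cells, 600 per well, exposed 96 h at 37C to a dilution series. Viability read by CellTiter-Glo luminescence, normalized to DMSO and empty wells; activity summarized as Z-AUC.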

The nature of experiment [12]: Quantitative High-Throughput drug screen in 47 multiple myeloma cell lines against the NCATS MIPE library collection: PCM6_Riken cell viability assay (AID 1919870). Further: nearly all actives have a fitted effect of over 30% in size. Put shortly: as §2
Experiment [13] is described as follows: KB-8-5-11 P-gp reporter qHTS against the NCATS DSHEA and TCM libraries (AID 1919977). Further: 0% is about no effect. Put shortly:
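CellTiter-Glo luminescence after ~72 h exposure at 37C gave viability of KB-8-5-11 cells, the P-gp-overexpressing subline. Substances were titrated; colchicine was omitted from assay medium.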

[14] abbreviates: TFE3-RCC UOK109 viability, measured here: UOK109 Z-AUC.
[15] abbreviates: TFE3-RCC viability, measured here: UOK124 Z-AUC.
[16] abbreviates: TFE3-RCC viability, measured here: UOK145 Z-AUC.
Where [17] appears, read: measured here: PEO1 parental Z-AUC.

For the molecule `O=[N+]([O-])c1ccc([As](=O)(O)O)cc1`, the Potency was 6.31 µM (active) in experiment [1] (parasite line A), 6.31 µM (active) in experiment [1] (parasite line B), 10 µM (active) with 3D7 and 3.55 µM (active) in the experiment on 7G8.
On to `C[C@@H]1[C@H](O)[C@@H](C)C=CC=CCCC=CC=CC=CC=C[C@H](O[C@H]2O[C@@H](C)[C@H](O)[C@@H](N)[C@@H]2O)CC2O[C@](O)(C[C@@H](O)[C@H](O)CC[C@@H](O)C[C@@H](O)C[C@@H](O)CC(=O)O[C@H]1C)C[C@H](O)[C@H]2C(=O)O`, for which the Potency result in experiment [2], in [3], in [4], in [5] and in experiment [6] was “inactive” throughout. The z-score in experiment [7] (setting [14]) is 0.777; in experiment [7] (setting [15]) it was 0.659; in experiment [7] (setting [16]), -1.57.
As for `O=C(O)C(Cl)Cl`, the activity, negative = inhibition is 7.93% (inactive) in [1] (parasite line A) and -3.72% (inactive) in [1] (parasite line B). The Potency result with 3D7 and in the experiment on 7G8 was “inactive” in each case.
As for `O=C(O)COc1ccccc1`, the activity, negative = inhibition in [1] (parasite line A) was -0.911% (inactive); in [1] (parasite line B), 7.97% (inactive). The Potency result in the experiment with 3D7 and with 7G8 was “inactive” throughout.
`CC(C)NC(C)Cc1ccc(I)cc1` (configuration not stated): the activity, negative = inhibition is 11.4% (inactive) in experiment [1] (parasite line A) and -12.4% (inactive) in experiment [1] (parasite line B). For the same molecule, the Potency result with 3D7 was “inactive”. Further, the Potency in the experiment with 7G8 was 10 µM (active).
With `CC(O)=C(C#N)C(=O)Nc1cc(Br)ccc1Br`, the Potency result in experiment [8], in [9] and in experiment [4] was “inactive” throughout. Also, the Potency in experiment [10] was 11.8 µM (active). Moreover, the z-score in experiment [7] (setting [14]) turned out to be 0.277; in experiment [7] (setting [15]), 0.279; in experiment [7] (setting [16]), 0.63.
In the case of `C=C1C[C@H]2[C@H]3CCC(=O)[C@@]3(C)CC[C@@H]2[C@@]2(C)C=CC(=O)C=C12`, the values for the Potency in experiment [2] and in experiment [10] were 20.9 µM (active) and 18.7 µM (active), respectively. The Potency result in [4] and in experiment [6] was “inactive” throughout.
As for `CCCN1CCO[C@@H]2c3cc(O)ccc3OC[C@H]21`, the Z-AUC is 0.538 (inactive) in [11], 0.85 in [11] (setting [17]) and 0.552 in [11] (measured here: PEO4 Z-AUC).
In the case of `C[C@]12CC[C@H](O)CC1=CC[C@H]1[C@H]3CCC(=O)[C@@]3(C)CC[C@@H]12`, the Potency entry in experiment [3] and in [4] was “inactive” in each case. For the same molecule, the Potency in experiment [5] was 23.5 µM (active).
Turning to `CCCCc1ccc(C(=O)O)nc1`, the activity, negative = inhibition is 0.211% (inactive) in [1] (parasite line A) and 1.46% (inactive) in experiment [1] (parasite line B). Also, the Potency entry in the experiment with 3D7 and with 7G8 was “inactive” in each case.
In the case of `O=C(N[C@@H](COc1ccc2[nH]c(=O)[nH]c2c1)c1ccccc1)c1cccn(Cc2ccc(F)c(F)c2)c1=O`, the Potency in experiment [8] is 18.7 µM (active); in experiment [9] it was 5.26 µM (active). In addition, in [4], the Potency result is “inactive”. Also, the results for the Z-AUC in experiment [11], in [11] (setting [17]) and in [11] (measured here: PEO4 Z-AUC) were -0.315 (inactive), 0.00624 and 0.64, respectively.
`CCCN1CCC[C@H](c2cccc(O)c2)C1`: the activity, negative = inhibition in experiment [1] (parasite line A) is 8.52% (inactive); in experiment [1] (parasite line B), -0.779% (inactive). The Potency result in the experiment with 3D7 was “inactive”.
Regarding `CC=C(C)C(=O)N[C@@H](c1ccccc1)[C@@H](O)C(=O)O[C@H]1C[C@@]2(O)[C@@H](OC(=O)c3ccccc3)[C@@H]3[C@]4(OC(C)=O)CO[C@@H]4C[C@H](O)[C@@]3(C)C(=O)[C@H](OC(C)=O)C(=C1C)C2(C)C`, the Potency result in experiment [8], in [9], in [3], in [12], in experiment [10] and in experiment [5] was “inactive” in each case.
Consider `CC(=O)N(C)c1cccc(-c2ccnc3c(C(=O)c4cccs4)cnn23)c1`, for which the Potency result in experiment [8], in experiment [9], in experiment [3], in [12], in experiment [4] and in experiment [6] was “inactive” each time. In experiment [5], the Potency is 18.7 µM (active).
As to `C1CCC(NC2CCCCC2)CC1`, the activity, negative = inhibition in experiment [1] (parasite line A) is 7.71% (inactive); in experiment [1] (parasite line B), 9.08% (inactive). For the same molecule, the Potency entry in the experiment with 3D7 and in the experiment with 7G8 was “inactive” each time.
Turning to `O=C(O)c1ccccc1O`, in experiment [13], the outcome was inactive.
